These results are taken from the supplement of paper PMC9135407.

Where “and” joins values, the source holds several entries; their conditions need not be identical. Equal entries are not always repeated. Structures can show the parent of a compound that is named as a salt. Hit rate of the full screen: of about 5,800 compounds, about 620 (11%) showed activity. The full list was thinned out, with actives kept by preference. Unmarked numbers belong to inactive results.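 Rule for the calls: active = score above a cut-off or among the top three wells of a plate; in these data no inactive exceeds 0.85.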

In this test the test system is primary human hepatic stellate cells (donor 1). As to the kind of experiment: scaled lipid accumulation score (0 = DMSO-like, 1 = nortriptyline-like); higher = stronger HSC inactivation (lipid re-accumulation), active = hit call of the paper. The note with it: 48 h.
[1] abbreviates: library stock concentration: 3.33 mM.
The mark [2] stands for this setting: library stock concentration: 10 mM.
[3] abbreviates: library stock concentration: 1 mM.
Where [4] appears, read: library stock concentration: 80 uM.
The mark [5] stands for this setting: library stock concentration: 400 uM.
The mark [6] stands for this setting: library stock concentration: 2 mM.

As for `OC(CNCC(O)C1CCc2cc(F)ccc2O1)C1CCc2cc(F)ccc2O1` (configuration not stated) [Nebivolol], the “scaled lipid accumulation score” value is, setting by setting: under setting [1], 0.769; under setting [2], not above 0.

Take `Cl.O[C@H](CNC[C@@H](O)[C@H]1CCc2cc(F)ccc2O1)[C@@H]1CCc2cc(F)ccc2O1` [Nebivolol hydrochloride]: the “scaled lipid accumulation score” value under setting [2] was 0.861 (active).

As for `CCCCCC(=O)/C=C/[C@@H]1[C@H](C/C=C\CCCC(=O)O)[C@H](O)C[C@H]1O` [8-iso-15-keto Prostaglandin F2.beta.], the “scaled lipid accumulation score” value under setting [3] was not above 0.

In the case of `COC(=O)c1ccc(O)c2nc3c(C=O)c(O)cc(O)c3nc12` [Lomofungin], the “scaled lipid accumulation score” value (library stock concentration: 6.4 mM) is not above -0.006.

For `Cn1cc(C(=O)OCC2CCN(CCNS(C)(=O)=O)CC2)c2ccccc21` [listing 1 of 2 here], the “scaled lipid accumulation score” value under setting [2] was 0.41.

As for `COc1[nH]c2ccc(F)cc2c1C(=O)OCC1CCN(CCNS(C)(=O)=O)CC1.NS(=O)(=O)O`, under setting [2], the “scaled lipid accumulation score” value is 0.298.

On to `Cn1cc(C(=O)OCC2CCN(CCNS(C)(=O)=O)CC2)c2ccccc21` [listing 2 of 2 here], for which the “scaled lipid accumulation score” value under setting [2] is 0.925 (active).

`C/C=C1\[C@H]2C=C(C)C[C@]1(N)c1ccc(=O)[nH]c1C2` [(-)-Huperzine A]: where the note is “library stock concentration: 20.6 mM”, the “scaled lipid accumulation score” value was 0.185.

Take `C/C=C1\[C@H]2C=C(C)C[C@]1(N)c1ccc(=O)[nH]c1C2`: the “scaled lipid accumulation score” value under setting [2] was not above 0.

As to `CC(C)(C)C(=O)Nc1ccccc1` [N-Pivaloylaniline], the “scaled lipid accumulation score” value under setting [3] is 0.066.

Consider `CC(C)=CCC/C(C)=C/CC/C(C)=C/CC[C@]1(C)CCc2cc(O)cc(C)c2O1` [.delta.-Tocotrienol], for which the “scaled lipid accumulation score” value under setting [3] is not above 0.

`CC(C)[C@@H]1NC(=O)[C@H](Cc2ccccc2)NC(=O)[C@@H](CC(=O)O)NC(=O)CNC(=O)[C@H](CCCN=C(N)N)NC1=O` [Cyclo [Arg-Gly-Asp-D-Phe-Val]]: the “scaled lipid accumulation score” value (library stock concentration: 8.7 mM) was not above -0.003.

Regarding `CN[C@H]1CC[C@@H](c2ccc(Cl)c(Cl)c2)c2ccccc21` [Sertraline] [listing 1 of 2 here], the “scaled lipid accumulation score” value was 1.23 (active).

Turning to `CN[C@H]1CC[C@@H](c2ccc(Cl)c(Cl)c2)c2ccccc21` [Sertraline hydrochloride], the “scaled lipid accumulation score” value is 0.777 (library stock concentration: 5.8 mM); ≤ -0.055 and 0.281 and 0.318 under setting [2].

Take `CN[C@H]1CC[C@@H](c2ccc(Cl)c(Cl)c2)c2ccccc21` [Sertraline] [listing 2 of 2 here]: the “scaled lipid accumulation score” value under setting [2] was 0.147 and 0.63.

In the case of `CN[C@H]1CC[C@@H](c2ccc(Cl)c(Cl)c2)c2ccccc21` [Sertraline HCl], the “scaled lipid accumulation score” value was 0.103 under setting [1] and 0.033 under setting [2].

On to `CC(C)[C@H](NC(=O)CNC(=O)OC(C)(C)C)C(=O)N[C@H](C=O)C(C)C`, for which the “scaled lipid accumulation score” value (library stock concentration: 14 mM) is 0.022.

As for `COC(=O)[C@H]1[C@H]2C[C@@H]3c4[nH]c5cc(OC)ccc5c4CCN3C[C@H]2C[C@@H](OC(=O)c2cc(OC)c(OC)c(OC)c2)[C@@H]1OC` [Reserpine] [listing 1 of 3 here], the “scaled lipid accumulation score” value under setting [2] is 1.18 (active).

Turning to `COc1ccc2c3c([nH]c2c1)[C@H]1C[C@H]2[C@H](C[C@@H](O)[C@H](OC)[C@H]2C(=O)O)CN1CC3` [Reserpinic acid hydrochloride], the “scaled lipid accumulation score” value is not above 0.

On to `COC(=O)[C@H]1[C@H]2C[C@@H]3c4[nH]c5cc(OC)ccc5c4CCN3C[C@H]2C[C@@H](OC(=O)c2cc(OC)c(OC)c(OC)c2)[C@@H]1OC` [Reserpine] [listing 2 of 3 here], for which the “scaled lipid accumulation score” value was not above 0. Besides, the “scaled lipid accumulation score” value under setting [2] was 0.574 and 0.771.

With `COC(=O)[C@H]1[C@H]2C[C@@H]3c4[nH]c5cc(OC)ccc5c4CCN3C[C@H]2C[C@@H](OC(=O)/C=C/c2cc(OC)c(OC)c(OC)c2)[C@@H]1OC` [Rescinnamin], the “scaled lipid accumulation score” value is 0.478.

Regarding `CCOC(=O)Oc1c(OC)cc(C(=O)O[C@@H]2C[C@@H]3CN4CCc5c([nH]c6cc(OC)ccc56)[C@H]4C[C@@H]3[C@H](C(=O)OC)[C@H]2OC)cc1OC` [Syrosingopine], the “scaled lipid accumulation score” value is 0.248.

For the molecule `COC(=O)[C@H]1[C@H]2C[C@@H]3c4[nH]c5cc(OC)ccc5c4CCN3C[C@H]2C[C@@H](OC(=O)c2cc(OC)c(OC)c(OC)c2)[C@@H]1OC` [Reserpine] [listing 3 of 3 here], under setting [2], the “scaled lipid accumulation score” value was 0.944 (active).

Take `CC1/C=C/C=C/C=C/C=C/C=C/C=C/C=C/C(OC2O[C@H](C)[C@@H](O)[C@H](N)[C@@H]2O)CC(O)C(C(=O)O)C(O)CC(=O)CC(O)CC(O)CC(O)CC(=O)CCCC(=O)CC(=O)OC1C(C)CC(C)C(O)CC(=O)c1ccc(N)cc1` (some centres not stated): the “scaled lipid accumulation score” value under setting [2] is not above 0.

As to `CCN(CC)CC1CCCCN1CC(=O)N1c2ccccc2C(=O)Nc2cccnc21` (configuration not stated), the “scaled lipid accumulation score” value under setting [2] was ≤ 0 and ≤ -0.006.

On to `CCCCC/C=C\CC1OC1C/C=C\C/C=C\CCCC(=O)O` (configuration not stated), for which the “scaled lipid accumulation score” value (library stock concentration: 100 uM) was not above -0.021.

`O=C(O)CCC/C=C\C[C@@H]1[C@@H](/C=C/[C@@H](O)COc2ccccc2)[C@H](O)C[C@@H]1O` [16-phenoxy tetranor Prostaglandin F2.alpha.]: the “scaled lipid accumulation score” value under setting [3] was not above 0.

Regarding `CCN1CCN(c2ccc(Nc3cc(N(C)C(=O)Nc4c(Cl)c(OC)cc(OC)c4Cl)ncn3)cc2)CC1`, the “scaled lipid accumulation score” value runs as follows: under setting [4], not above -0.009; under setting [5], not above -0.009; under setting [6], 0.01; under setting [2], 0.291.

Take `CCC[C@H](Nc1nc(-c2ccc(NC(=O)NCC)c(OC)c2)ncc1C)c1cccnc1` [CYT997 (Lexibulin)]: the “scaled lipid accumulation score” value under setting [1] is 0.682 and the “scaled lipid accumulation score” value under setting [2] was 0.758.

In the case of `COc1ccc(-c2cc3nccn3c(Nc3ncccc3C(N)=O)n2)cc1OC`, the “scaled lipid accumulation score” value is 0.088 under setting [4], not above -0.009 under setting [5], 0.133 under setting [6] and 0.349 under setting [2].

With `C[N+](C)(C)CCO.[Cl-]` [Choline chloride], the “scaled lipid accumulation score” value is, setting by setting: under setting [2], not above -0.027; (library stock concentration: 14.3 mM) not above 0.

For `C[N+](C)(C)CCO.[Cl-]` [Choline Chloride], the “scaled lipid accumulation score” value runs as follows: under setting [1], not above 0; under setting [2], 0.043.

Regarding `N#CC(=Cc1ccc2[nH]ccc2c1)C(N)=C(C#N)C#N`, where the note is “library stock concentration: 19.3 mM”, the “scaled lipid accumulation score” value was 0.606.

Regarding `COc1ccc(C2=NC(c3ccc(Cl)cc3)C(c3ccc(Cl)cc3)N2C(=O)N2CCNC(=O)C2)c(OC(C)C)c1` (configuration not stated) [Nutlin-3b], the “scaled lipid accumulation score” value was not above -0.009 under setting [1] and not above 0 under setting [2].

Regarding `COc1ccc(C2=N[C@@H](c3ccc(Cl)cc3)[C@@H](c3ccc(Cl)cc3)N2C(=O)N2CCNC(=O)C2)c(OC(C)C)c1` [Nutlin-3], the “scaled lipid accumulation score” value under setting [1] is 0.168 and the “scaled lipid accumulation score” value under setting [2] is 0.829.

As to `COc1ccc(C2=NC(c3ccc(Cl)cc3)C(c3ccc(Cl)cc3)N2C(=O)N2CCNC(=O)C2)c(OC(C)C)c1` (configuration not stated) [Nutlin-3a], the “scaled lipid accumulation score” value under setting [1] was 0.207.

`COc1ccc(C2=N[C@@H](c3ccc(Cl)cc3)[C@H](c3ccc(Cl)cc3)N2C(=O)N2CCNC(=O)C2)c(OC(C)C)c1` [Nutlin-3a]: the “scaled lipid accumulation score” value under setting [2] is 0.954 (active).

Consider `COc1ccc(C2=N[C@@H](c3ccc(Cl)cc3)[C@@H](c3ccc(Cl)cc3)N2C(=O)N2CCNC(=O)C2)c(OC(C)C)c1`, for which the “scaled lipid accumulation score” value under setting [3] is not above 0.

On to `CCCCCCCCCCCCCCCCCCOCC(O)COP(=O)([O-])OCC[N+](C)(C)C` (configuration not stated), for which the “scaled lipid accumulation score” value under setting [3] is not above 0.

As for `CCCCCCCCCCCCCCCCCC(=O)OCC` [Stearic Acid ethyl ester], the “scaled lipid accumulation score” value under setting [3] is not above 0.

As for `O=C(NCCN1CCOCC1)c1ccc(Cl)cc1` [4-Chloro-N-(2-morpholin-4-yl-ethyl)-benzamide], under setting [2], the “scaled lipid accumulation score” value was not above 0.

As for `O=C1C(Cl)=C(NCCN2CCOCC2)C(=O)c2ncccc21`, the “scaled lipid accumulation score” value under setting [2] was 1.04 (active).

Consider `c1ccc2c(c1)CCCc1cc(NCCN3CCOCC3)nnc1-2`, for which the “scaled lipid accumulation score” value was 0.038.

As for `O=C(NCCN1CCOCC1)c1ccc(Cl)cc1` [Moclobemide], the “scaled lipid accumulation score” value was 0.059. Under setting [2], the “scaled lipid accumulation score” value is 0.047.

Turning to `O=C(NCCN1CCOCC1)c1ccc(Cl)cc1`, the “scaled lipid accumulation score” value reads like this: under setting [1], not above 0; under setting [2], not above 0.

As to `CN1Cc2sccc2C(c2ccc(O)c(O)c2)C1` (configuration not stated), the “scaled lipid accumulation score” value under setting [2] is 0.005.

As to `CC(=O)N[C@@H](CSC/C=C(\C)CC/C=C(\C)CCC=C(C)C)C(=O)O` [N-acetyl-S-farnesyl-L-Cysteine], under setting [3], the “scaled lipid accumulation score” value is not above 0.

Turning to `CC(=O)N[C@@H](CSC/C=C(\C)CC/C=C(\C)CCC=C(C)C)C(=O)O` [Acetyl (N)-s-farnesyl-l-cysteine], under “library stock concentration: 13.6 mM”, the “scaled lipid accumulation score” value was not above -0.021.

For `CS(=O)(=O)Nc1c(O)ccc2c1CCCC2C1=NCCN1` (configuration not stated), under setting [2], the “scaled lipid accumulation score” value was 0.027.

Take `COc1cc(C=C(C#N)C(N)=O)cc(CSc2nc3ccccc3s2)c1O` [Tyrphostin AG-825]: the “scaled lipid accumulation score” value (library stock concentration: 12.6 mM) is 0.042.

As for `Cc1cnc(Nc2ccc(OCCN3CCCC3)cc2)nc1Nc1cccc(S(=O)(=O)NC(C)(C)C)c1`, the “scaled lipid accumulation score” value is 0.07 under setting [4]; 0.23 under setting [5]; 0.765 under setting [6]; 0.703 under setting [1]; 0.345 and 0.579 under setting [2].

As to `c1cc(-c2cnn3cc(-c4ccc(OCCN5CCCCC5)cc4)cnc23)ccn1` [AMPK Inhibitor, Compound C], the “scaled lipid accumulation score” value under setting [1] was not above 0.

For the molecule `c1cc(-c2cnn3cc(-c4ccc(OCCN5CCCCC5)cc4)cnc23)ccn1` [Dorsomorphin], the “scaled lipid accumulation score” value is, setting by setting: under setting [4], not above 0; under setting [5], not above 0; under setting [6], 0.557; under setting [2], 0.469.

Regarding `c1ccc(-c2cnc(Nc3ccc(OCCN4CCCC4)cc3)s2)cc1` [Flt-3 Inhibitor III], the “scaled lipid accumulation score” value under setting [1] is 1.17 (active).

For the molecule `CCCCC[C@H](O)C/C=C1/C(=O)C[C@H](O)[C@@H]1C/C=C\CCCC(=O)O` [.DELTA.12-Prostaglandin D2], the “scaled lipid accumulation score” value under setting [3] was not above 0.

Regarding `CCCCC/C=C\C/C=C\CC/C=C\CCCC(=O)O` [Pinolenic Acid], the “scaled lipid accumulation score” value under setting [3] is 0.009.

Regarding `NC(=O)N1C(=O)/C(=C(\O)c2cccs2)c2cc(Cl)ccc21` [Tenidap], under setting [2], the “scaled lipid accumulation score” value was not above -0.001.

Turning to `O=C(O)c1cc(O)c2ccc(Cl)cc2n1` [7-Chlorokynurenic acid], under setting [2], the “scaled lipid accumulation score” value is 0.023.
